Whole data set: some 1,100 compounds, median “Renilla luciferase signal (cell health) relative to plate median” near 0.97, cut for the highest 2% near 1.6. Shown is part of a subset that was picked to be rich in the highest values.
System: HEK293T (UBE3A T485A transfected, BAR Wnt reporter)
Test: Renilla luciferase signal (cell health) relative to plate median (fold (linear ratio)); higher = higher Renilla signal
Settings: 24 h
Outline: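 Wnt activity (firefly/Renilla ratio) and cell health (raw Renilla) were read with Dual-Glo luciferase and median-centred plate by plate. HEK293T cells, at 4500 cells/well in white 384-well plates with DMEM plus 10% FBS at 37°C and 5% CO2, carried a transfected BAR firefly luciferase Wnt reporter, TK-Renilla and an expression plasmid. The chemicals were applied by robot at 0.01–100 uM for 24 h, beginning four hours after transfection, and results were averaged across four biological replicates.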

| Structure (SMILES) | Renilla luciferase signal (concentration: 0.1 uM) | Renilla luciferase signal (concentration: 1 uM) | Renilla luciferase signal (concentration: 10 uM) | Renilla luciferase signal (concentration: 100 uM) | Renilla luciferase signal (concentration: 0.01 uM) |
| --- | --- | --- | --- | --- | --- |
| Cc1nn(-c2cc(NS(C)(=O)=O)c(Cl)cc2Cl)c(=O)n1C(F)F [Sulfentrazone] | 1.05 | 0.889 | 1.04 | 1.21 | 1.01 |
| CC1COC(Cn2cncn2)(c2ccc(Oc3ccc(Cl)cc3)cc2Cl)O1 (stereo unspecified) [Difenoconazole] | 1.07 | 0.923 | 0.485 | 0.152 | 1.03 |
| c1ccc(OP(Oc2ccccc2)Oc2ccccc2)cc1 [Triphenyl phosphite] | 1.06 | 1.18 | 1.24 | 1.16 | – |
| CC(C)CCCCCCCOC(=O)c1ccccc1C(=O)OCCCCCCCC(C)C | 1.21 | 1.01 | 1.1 | 1.26 | – |
| CNC(=O)CSP(=S)(OC)OC [Dimethoate] | 0.985 | 0.987 | 1.12 | 1.67 | 1.22 |
| C1=CCCC=CCCC=CCC1 [1,5,9-Cyclododecatriene] | 0.691 | 0.775 | 0.813 | 1.02 | – |
| COc1nc(NC(C)C)nc(NC(C)C)n1 [Prometon] | 0.628 | 0.707 | 1.02 | 1.41 | 0.865 |
| CNc1cnn(-c2cccc(C(F)(F)F)c2)c(=O)c1Cl [Norflurazon] | 0.78 | 0.77 | 0.879 | 1.28 | 1.06 |
| CCNc1nc(Cl)nc(NC(C)(C)C)n1 [Terbutylazine] | 0.934 | 1.02 | 0.978 | 0.981 | – |
